Laboratory results as given in PubChem BioAssay (NCI).
The panel holds about 83,000 compounds, 20% with a hit somewhere; the sample as a whole holds those more often.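 Results are percent growth after 48 hours of single-concentration exposure. 100 means growth as in untreated cells, lower positive values show inhibition; negative values down to -100 show cell death.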 A number with no mark means an inactive call. Calls of active or inactive are those of the source. The calls were made as follows: active = growth percent below 10; inactive = the rest.

What was measured:
Assay in all cases: NCI-60 one-dose screen, 48 h (100 = growth as untreated, 0 = no growth, -100 = all killed)
Settings in all cases: 10 µM unless noted
NCI-H23 lung = system: NCI-H23 lung
NCI-H226 lung = system: NCI-H226 lung
NCI-H322M lung = system: NCI-H322M lung
HOP-62 NSCLC = system: HOP-62 NSCLC
NCI-H460 lung = system: NCI-H460 lung
HOP-92 NSCLC = system: HOP-92 NSCLC
NCI-H522 lung = system: NCI-H522 lung
A549/ATCC NSCLC = system: A549/ATCC NSCLC
786-0 renal = system: 786-0 renal
COLO 205 colon = system: COLO 205 colon
DU-145 prostate = system: DU-145 prostate
MALME-3M melanoma = system: MALME-3M melanoma
MDA-MB-231 breast = system: MDA-MB-231 breast
SF-268 CNS = system: SF-268 CNS
SF-295 CNS = system: SF-295 CNS
SF-539 CNS = system: SF-539 CNS
M14 melanoma = system: M14 melanoma
K-562 leukemia = system: K-562 leukemia
RXF 393 renal = system: RXF 393 renal
UACC-257 melanoma = system: UACC-257 melanoma

SMILES: Oc1ccc(/C=N/Nc2nnc(N/N=C/c3ccc(O)cc3O)c3ccccc23)c(O)c1
- growth (NCI-H23 lung): -58.7% (active)
- growth (NCI-H226 lung): -39.5% (active)
- growth (NCI-H322M lung): -0.934% (active)
- growth (HOP-62 NSCLC): -31.6% (active)
- growth (NCI-H460 lung): -34.1% (active)
- growth (HOP-92 NSCLC): -35.8% (active)
- growth (NCI-H522 lung): -45.4% (active)
- growth (A549/ATCC NSCLC): -58% (active)
- growth (786-0 renal): -3.79% (active)
- growth (COLO 205 colon): -23.8% (active)
- growth (DU-145 prostate): -24.3% (active)
- growth (MALME-3M melanoma): -5.87% (active)
- growth (MDA-MB-231 breast): -13.6% (active)
- growth (SF-268 CNS): -5.14% (active)
- growth (SF-295 CNS): -38.1% (active)
- growth (SF-539 CNS): -42.1% (active)
- growth (M14 melanoma): -52.7% (active)

SMILES: CC(=Nc1ccccc1)C1=C(O)C(Cc2ccccc2)NC1=O (stereo not drawn)
- growth (NCI-H23 lung): -1.27% (active)
- growth (NCI-H226 lung): 15.4%
- growth (NCI-H322M lung): 45.7%
- growth (HOP-62 NSCLC): 16.7%
- growth (NCI-H460 lung): 3.86% (active)
- growth (HOP-92 NSCLC): -9.07% (active)
- growth (NCI-H522 lung): -15.4% (active)
- growth (A549/ATCC NSCLC): -28.9% (active)
- growth (786-0 renal): 8.26% (active)
- growth (COLO 205 colon): -71.8% (active)
- growth (DU-145 prostate): -31.5% (active)
- growth (MALME-3M melanoma): 58.6%
- growth (MDA-MB-231 breast): -1.28% (active)
- growth (SF-268 CNS): 14.1%
- growth (SF-295 CNS): -19.1% (active)
- growth (SF-539 CNS): -33.8% (active)
- growth (M14 melanoma): -16.6% (active)

SMILES: O=C(Nc1cccc([N+](=O)[O-])c1)c1ccc(Cl)c(Cl)c1
- growth (NCI-H23 lung): 59.3%
- growth (NCI-H226 lung): 43.3%
- growth (NCI-H322M lung): 69.7%
- growth (HOP-62 NSCLC): 7.13% (active)
- growth (NCI-H460 lung): 77.6%
- growth (HOP-92 NSCLC): 51.6%
- growth (NCI-H522 lung): 60%
- growth (A549/ATCC NSCLC): 68.3%
- growth (786-0 renal): 67.4%
- growth (DU-145 prostate): 74.8%
- growth (K-562 leukemia): 79.9%
- growth (MALME-3M melanoma): 30.2%
- growth (MDA-MB-231 breast): 80.7%
- growth (RXF 393 renal): 62.8%
- growth (SF-268 CNS): 54.4%
- growth (SF-295 CNS): 58.7%
- growth (SF-539 CNS): 83%
- growth (UACC-257 melanoma): 92.5%
- growth (M14 melanoma): 93.1%

SMILES: CC(=O)Nc1cccc(-n2c(=O)n(C3CC3)c(=O)c3c(Nc4ccc(I)cc4F)n(C)c(=O)c(C)c32)c1
- growth (NCI-H23 lung): 17.1%
- growth (NCI-H226 lung): 49.5%
- growth (NCI-H322M lung): 10.9%
- growth (HOP-62 NSCLC): 19.5%
- growth (NCI-H460 lung): 56.1%
- growth (HOP-92 NSCLC): -27% (active)
- growth (NCI-H522 lung): 34.6%
- growth (A549/ATCC NSCLC): 28.4%
- growth (786-0 renal): 56.2%
- growth (DU-145 prostate): 53%
- growth (K-562 leukemia): 25.5%
- growth (MALME-3M melanoma): -0.925% (active)
- growth (MDA-MB-231 breast): 18.6%
- growth (RXF 393 renal): -15.2% (active)
- growth (SF-268 CNS): 53%
- growth (SF-295 CNS): 82.6%
- growth (SF-539 CNS): 41.1%
- growth (UACC-257 melanoma): -21.9% (active)
- growth (M14 melanoma): 1.71% (active)

SMILES: O=C(Nc1ccc(C(=O)Nc2ccc(C3=NCCCN3)cc2)cc1)Nc1ccc(C2=NCCCN2)cc1
- growth (NCI-H23 lung): 63%
- growth (NCI-H226 lung): 67.9%
- growth (NCI-H322M lung): 84.8%
- growth (HOP-62 NSCLC): 87.1%
- growth (NCI-H460 lung): 75%
- growth (HOP-92 NSCLC): 80.5%
- growth (NCI-H522 lung): 71.6%
- growth (A549/ATCC NSCLC): 75.9%
- growth (786-0 renal): 96.7%
- growth (COLO 205 colon): 105%
- growth (DU-145 prostate): 96.1%
- growth (MALME-3M melanoma): 69.5%
- growth (MDA-MB-231 breast): 92.4%
- growth (SF-268 CNS): 110%
- growth (SF-295 CNS): 85.3%
- growth (SF-539 CNS): 87.2%
- growth (M14 melanoma): 87%

SMILES: COc1cc2ncnc3c2cc1OCCCCCN(C)Cc1ccc(Br)cc1N3
- growth (NCI-H23 lung): 70.2%
- growth (NCI-H226 lung): 88.3%
- growth (NCI-H322M lung): 0.138% (active)
- growth (HOP-62 NSCLC): 74.5%
- growth (NCI-H460 lung): 36.7%
- growth (HOP-92 NSCLC): 64.6%
- growth (NCI-H522 lung): -9.44% (active)
- growth (A549/ATCC NSCLC): 35.1%
- growth (786-0 renal): 68.7%
- growth (DU-145 prostate): 31.1%
- growth (K-562 leukemia): 26.1%
- growth (MALME-3M melanoma): 71.8%
- growth (MDA-MB-231 breast): 63.7%
- growth (RXF 393 renal): 69.3%
- growth (SF-268 CNS): 65.1%
- growth (SF-295 CNS): 78.7%
- growth (SF-539 CNS): 88.6%
- growth (UACC-257 melanoma): 31.5%
- growth (M14 melanoma): 36.9%

SMILES: C/C=C/C=N/NC(=S)Nc1ccccc1
- growth (NCI-H23 lung): 90.7%
- growth (NCI-H226 lung): 95.8%
- growth (NCI-H322M lung): 90.6%
- growth (HOP-62 NSCLC): 86%
- growth (NCI-H460 lung): 112%
- growth (HOP-92 NSCLC): 93%
- growth (NCI-H522 lung): 82.7%
- growth (A549/ATCC NSCLC): 79.4%
- growth (786-0 renal): 106%
- growth (DU-145 prostate): 104%
- growth (K-562 leukemia): 88.9%
- growth (MALME-3M melanoma): 96.5%
- growth (MDA-MB-231 breast): 89.9%
- growth (RXF 393 renal): 119%
- growth (SF-268 CNS): 100%
- growth (SF-295 CNS): 98.9%
- growth (SF-539 CNS): 89.5%
- growth (UACC-257 melanoma): 81.1%
- growth (M14 melanoma): 96.5%

SMILES: C=CCN(/C=C1/C(=O)O[C@H](COC)[C@@]2(C)C1=C(O)C(=O)C1=C2[C@H](OC(C)=O)C[C@]2(C)C(=O)CC[C@@H]12)CC=C
- growth (NCI-H23 lung): 36.7%
- growth (NCI-H226 lung): 24%
- growth (NCI-H322M lung): -15.1% (active)
- growth (HOP-62 NSCLC): 16.5%
- growth (NCI-H460 lung): 11.2%
- growth (HOP-92 NSCLC): -3.58% (active)
- growth (NCI-H522 lung): 13.5%
- growth (A549/ATCC NSCLC): 4.59% (active)
- growth (786-0 renal): 4.54% (active)
- growth (DU-145 prostate): 26.6%
- growth (K-562 leukemia): 40.9%
- growth (MALME-3M melanoma): -1.8% (active)
- growth (MDA-MB-231 breast): 42%
- growth (RXF 393 renal): -41.1% (active)
- growth (SF-268 CNS): 29.9%
- growth (SF-295 CNS): 5.72% (active)
- growth (SF-539 CNS): -19.1% (active)
- growth (UACC-257 melanoma): 15.8%
- growth (M14 melanoma): 28.2%

SMILES: O=C(Nc1ccc(C2=NCCCN2)cc1)c1ccc(C(=O)Nc2ccc(C3=NCCCN3)cc2)nc1
- growth (NCI-H23 lung): 102%
- growth (NCI-H226 lung): 101%
- growth (NCI-H322M lung): 111%
- growth (HOP-62 NSCLC): 97.2%
- growth (NCI-H460 lung): 107%
- growth (HOP-92 NSCLC): 131%
- growth (NCI-H522 lung): 96.1%
- growth (A549/ATCC NSCLC): 141%
- growth (786-0 renal): 96.6%
- growth (COLO 205 colon): 125%
- growth (DU-145 prostate): 122%
- growth (MALME-3M melanoma): 117%
- growth (MDA-MB-231 breast): 104%
- growth (SF-268 CNS): 106%
- growth (SF-295 CNS): 110%
- growth (SF-539 CNS): 104%
- growth (M14 melanoma): 102%
